Laboratory results reported in PubChem BioAssay (NCATS).
Records with an inconclusive call do not appear. Active and inactive are the calls of the source. The call rests on the fitted dose curve; in most records, active means well fitted curve in the direction sought with a large enough effect; inconclusive means small, poorly fitted or top-dose-only effect, or another doubt; inactive means no such curve, though single readings can be large; an effect the other way counts as inactive or inconclusive.

Tests used:
[1] = qHTS of pediatric cancer cell lines to identify multiple opportunities for drug repurposing: Primary screen for MG 63 (6-TG R) cells (AID 1347105); further: nearly all actives have a fitted effect of over 50% in size; further: potency means the concentration at half of the fitted maximal effect; on activity change, negative = cytotoxic: on the % scale 0 is the no-effect control and ±100 the full control effect
Summary of the method: (§1)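 Cells plated at 500-1,000/well in growth medium, compounds added after 5 h. MIPE tested at 11 points (from 0.78 nM), NPC at 8 points (from 0.59 nM). CellTiter-Glo luminescence after 48 h; concentration-response curves from primary screen.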

[2] = qHTS of pediatric cancer cell lines to identify multiple opportunities for drug repurposing: Primary screen for control Hh wild type fibroblast cells (AID 1347106);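 further: series mostly up to about 46 µM; on the % scale 0 is the no-effect control and ±100 the full control effect; a drop in luminescence marks cytotoxicity and a rise apparent proliferation; nearly all actives have a fitted effect of over 55% in size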
Summary of the method: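 Cells (500-1,000/well) in growth media were settled 5 h at 37 degrees C, then given compounds for 48 h. Viability was read as CellTiter-Glo luminescence. Primary runs used MIPE at 11 points (0.78 nM-46 µM) and NPC at 8 points (0.59 nM-46 µM); follow-ups used 11 points.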

[3] = qHTS of pediatric cancer cell lines to identify multiple opportunities for drug repurposing: Primary screen for Rh30 cells (AID 1347107); further: series mostly up to about 46 µM; on the % scale 0 is the no-effect control and ±100 the full control effect; nearly all actives have a fitted effect of over 75% in size
Summary of the method: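 Viability after 48 h compound treatment at 37C, 500-1,000 cells/well, read as ATP luminescence with CellTiter-Glo. Primary screens used 11-point (MIPE, 0.78 nM-46 µM) or 8-point (NPC, 0.59 nM-46 µM) final concentrations; follow-up screens used 11-point dilutions.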

[4] = qHTS of pediatric cancer cell lines to identify multiple opportunities for drug repurposing: Primary screen for Rh41 cells (AID 1347108);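 further: series mostly up to about 46 µM; luminescence drop marks cytotoxic hits; nearly all actives have a fitted effect of over 70% in size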
Summary of the method: as §1

CC(C)NNC(=O)c1ccncc1
inactive: Potency [1] | outcome [2] | Potency [3] | Potency [4]

CN(C)C(=O)Oc1cccc([N+](C)(C)C)c1
inactive: Potency [1] | outcome [2] | Potency [3] | Potency [4]

NS(=O)(=O)c1cc2c(cc1Cl)NC(C1CC3C=CC1C3)NS2(=O)=O (configuration not stated)
inactive: Potency [1] | outcome [2] | Potency [3] | Potency [4]

COc1cc(C(=O)OCCCN2CCCN(CCCOC(=O)c3cc(OC)c(OC)c(OC)c3)CC2)cc(OC)c1OC
inactive: Potency [1] | outcome [2] | Potency [3] | Potency [4]

COCC(=O)O[C@]1(CCN(C)CCCc2nc3ccccc3[nH]2)CCc2cc(F)ccc2[C@@H]1C(C)C
inactive: outcome [2]
active: Potency [1] 21.1 µM

CN(C)CCOC(=O)COc1ccc(Cl)cc1
inactive: Potency [1] | outcome [2] | Potency [3] | Potency [4]

CCC(=O)c1ccc2c(c1)N(CCCN(C)C)c1ccccc1S2
inactive: Potency [1] | outcome [2] | Potency [3] | Potency [4]

COc1ccc([C@@H]2Sc3ccccc3N(CCN(C)C)C(=O)[C@@H]2OC(C)=O)cc1
inactive: Potency [1] | outcome [2] | Potency [3] | Potency [4]

CCN(CC)CCCN(c1ccccc1)C1Cc2ccccc2C1
inactive: Potency [1] | outcome [2] | Potency [3] | Potency [4]

CN(C)CC/C=C1\c2ccccc2COc2ccccc21
inactive: Potency [1] | outcome [2] | Potency [3]

CN(C(=O)CCCOc1ccc2[nH]c(=O)ccc2c1)C1CCCCC1
inactive: Potency [1] | outcome [2] | Potency [3]

Cc1ccc(/C(=C\CN2CCCC2)c2ccccn2)cc1
inactive: Potency [1] | outcome [2] | Potency [3] | Potency [4]

COC(=O)C1=C(C)NC(C)=C(C(=O)OC(C)(C)CN(C)CCC(c2ccccc2)c2ccccc2)C1c1cccc([N+](=O)[O-])c1 (configuration not stated)
inactive: Potency [1] | outcome [2]

CN1CCN(CC(=O)N2c3ccccc3C(=O)Nc3cccnc32)CC1
inactive: activity change, negative = cytotoxic [1] 3.64% [at 4.84 µM] | activity change, negative = cytotoxic [2] 2.83% [at 4.84 µM] | activity change, negative = cytotoxic [3] 18% [at 4.84 µM] | activity change, negative = cytotoxic [4] 19.3% [at 4.84 µM]

CCN1CCc2nc(N)oc2CC1
inactive: Potency [1] | outcome [2] | Potency [3] | Potency [4]

CNC1(C)C2CCC(C2)C1(C)C (configuration not stated)
inactive: Potency [1] | outcome [2] | Potency [3] | Potency [4]

NC(=O)N1c2ccccc2C=Cc2ccccc21
inactive: Potency [1] | outcome [2] | Potency [3] | Potency [4]

CCCCCN(CCCCC)C(=O)C(CCC(=O)O)NC(=O)c1ccc(Cl)c(Cl)c1 (configuration not stated)
inactive: Potency [1] | outcome [2] | Potency [3] | Potency [4]

c1cc(CN2CCCCC2)cc(OCCCNc2nc3ccccc3s2)c1
inactive: Potency [1] | outcome [2] | Potency [3]

CCN(Cc1ccncc1)C(=O)C(CO)c1ccccc1 (configuration not stated)
inactive: Potency [1] | outcome [2] | Potency [3] | Potency [4]

O=C(CCCN1CCC(O)(c2cccc(C(F)(F)F)c2)CC1)c1ccc(F)cc1
inactive: Potency [1] | outcome [2] | Potency [3] | Potency [4]

CCCCNc1ccc(C(=O)OCCN(C)C)cc1
inactive: Potency [1] | outcome [2] | Potency [3] | Potency [4]

FC(F)(F)c1ccccc1-n1ccnc1
inactive: Potency [1] | outcome [2] | Potency [3] | Potency [4]

COC(=O)[C@@H](N)Cc1ccc(O)c(O)c1
inactive: Potency [1] | outcome [2] | Potency [3] | Potency [4]

C[C@]12CCC(=O)C=C1CC[C@@H]1[C@@H]2CC[C@@]2(C)[C@H]1CC[C@]2(O)C(=O)CO
inactive: Potency [1] | outcome [2] | Potency [3] | Potency [4]

CC(=O)Nc1nnc(S(N)(=O)=O)s1
inactive: Potency [1] | outcome [2] | Potency [3] | Potency [4]

NC(=O)c1ncn([C@@H]2O[C@H](CO)[C@@H](O)[C@H]2O)c1O
inactive: Potency [1] | outcome [2] | Potency [3] | Potency [4]

CCc1c(C)[nH]c2c1C(=O)C(CN1CCOCC1)CC2 (configuration not stated)
inactive: Potency [1] | outcome [2] | Potency [3] | Potency [4]

C[N+](C)(C)CCOC(N)=O
inactive: Potency [1] | outcome [2] | Potency [3] | Potency [4]

CCn1ccnc1CC1COc2ccccc2O1 (configuration not stated)
inactive: Potency [1] | outcome [2] | Potency [3] | Potency [4]

c1cnc(N2CCN(Cc3ccc4c(c3)OCO4)CC2)nc1
inactive: Potency [1] | outcome [2] | Potency [3] | Potency [4]

Cc1nc2c([nH]1)c(=O)n(C)c(=O)n2Cc1ccco1
inactive: Potency [1] | outcome [2] | Potency [3] | Potency [4]

CCN(CC)CCOCCOC(=O)C1(c2ccccc2)CCCC1
inactive: Potency [1] | outcome [2] | Potency [3] | Potency [4]

C[C@H](CS)C(=O)N1CCC[C@H]1C(=O)O
inactive: Potency [1] | outcome [2] | Potency [3] | Potency [4]

NC(N)=NC(=O)Cc1c(Cl)cccc1Cl
inactive: Potency [1] | outcome [2] | Potency [3] | Potency [4]

O=C(O)CN(CCN(CC(=O)O)CC(=O)O)CCN(CC(=O)O)CC(=O)O
inactive: Potency [1] | outcome [2] | Potency [3] | Potency [4]
